# Reference: PubChem BioAssay AID2551 (National Center for Advancing Translational Sciences (NCATS), 2010)
# Screen size: about 310,000 compounds; about 17,000 (5.5%) were called active. Inconclusive results (about 11%) are left out. This excerpt belongs to a sample that is enriched for actives. A number with no mark means an inactive call. The call rests on the fitted dose curve; in most records, active means well fitted inhibition curve with a large enough effect; inconclusive means small, poorly fitted or top-dose-only effect, or effect the other way; inactive means no such curve, though single readings can be large or run the other way.
# Molecular target: Nuclear receptor ROR-gamma (Mus musculus) (UniProt P51450)
# Test: qHTS for inhibitors of ROR gamma transcriptional activity; further: nearly all actives have a fitted effect of over 60% in size
# Conditions: Drosophila S2 Gal4-RORgamma UAS-luciferase reporter, 20 h; series mostly up to 53.6 µM; activity change, negative = inhibition: at the top concentration
# Procedure, shortened: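 A Gal4/UAS one-hybrid system in insect cells: metallothionein-promoter Gal4–ROR gamma fusion plus Photinus luciferase reporter. Copper sulfate 700 uM final, 20 hr ambient incubation, luminescent detection after 10 min with reagent.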
# On the % scale 0 is the no-effect control and ±100 the full control effect; potency means the concentration at half of the fitted maximal effect.
# Chain of Nuclear receptor ROR-gamma (Mus musculus) (P51450 whole entry, looked up): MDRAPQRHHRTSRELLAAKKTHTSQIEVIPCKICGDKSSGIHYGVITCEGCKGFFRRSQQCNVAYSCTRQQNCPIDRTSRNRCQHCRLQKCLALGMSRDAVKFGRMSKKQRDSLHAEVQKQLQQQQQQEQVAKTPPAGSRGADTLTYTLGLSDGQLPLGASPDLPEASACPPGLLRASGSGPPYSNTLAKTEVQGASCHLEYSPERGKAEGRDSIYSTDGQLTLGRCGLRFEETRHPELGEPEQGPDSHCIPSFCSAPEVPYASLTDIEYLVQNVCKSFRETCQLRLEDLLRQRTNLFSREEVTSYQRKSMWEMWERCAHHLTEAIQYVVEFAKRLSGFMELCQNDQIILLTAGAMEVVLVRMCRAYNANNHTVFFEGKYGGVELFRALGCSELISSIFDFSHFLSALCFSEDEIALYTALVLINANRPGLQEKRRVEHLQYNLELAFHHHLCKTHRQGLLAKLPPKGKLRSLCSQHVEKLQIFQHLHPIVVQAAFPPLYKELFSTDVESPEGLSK
SMILES,"activity change, negative = inhibition",Potency
CCOC(=O)C1(Cc2ccccc2C)CCCN(C(=O)c2ccc(COC)o2)C1 (centres undefined),21%,
Cc1ccc(CN(Cc2cccnc2)C(=S)Nc2cc(Cl)ccc2C)cc1,,3.16 µM (active)
CCn1c(=S)sc2c(=O)n(CC(=O)Nc3ccc(OC)cc3)c(C)nc21,-10.3%,
O=C(CN1CCC(NC(=O)C2CC2)CC1)Nc1ccccc1[N+](=O)[O-],-10.8%,
Cc1ccccc1-n1c(C)cc(/C=N/NC(=O)c2ccc(CN3CCOCC3)cc2)c1C,,10 µM (active)
Cc1nn(C)cc1C(=O)Nc1ccccc1Br,23.8%,
O=C(NCc1cccnc1)C12CC3CC(CC(C3)C1)C2,0.141%,
Cc1ccccc1C(CC(=O)c1cccs1)C(C#N)C#N (centres undefined),,1.58 µM (active)
Cc1cccc(N(CC(=O)Nc2ccc(-c3nc4ccc(C)cc4s3)cc2)S(C)(=O)=O)c1,12.6%,
CCOc1ccc(CCNC(=O)CCc2nnc3ccc(N4CCCC4)nn23)cc1OCC,1.07%,
Cc1ccc(CS(=O)(=O)CCC(=O)NCc2ccc(F)cc2)cc1,13.8%,
Cc1cc(C)cc(NC(=O)C2CCCN(S(=O)(=O)c3ccc4[nH]c(=O)ccc4c3)C2)c1 (centres undefined),-31.2%,
O=C(/C=C/c1ccccc1[N+](=O)[O-])OC1CCCCC1=O (centres undefined),27.5%,
CCc1ccc(OCC(=O)NCC(c2ccc(Cl)cc2)N2CCCCC2)cc1 (centres undefined),0%,
S=c1[nH]nc(/C=C/c2ccccc2)o1,,12.6 µM (active)
COc1ccccc1CNC(=O)c1ccc(SC)cc1OC,42%,
CC(=O)c1ccc(OCC(O)CN2CCN(S(=O)(=O)c3cccc(Br)c3)CC2)cc1 (centres undefined),1.55%,
COc1ccc(CC(=O)NC2CCSc3ccccc32)cc1OC (centres undefined),7.66%,
CCn1c(=S)sc2c(=O)n(CC(=O)Nc3cccc(Br)c3)c(C)nc21,31.8%,
COc1ccc(/C=N/NC(=O)Nc2ccc3nsnc3c2)c(OC)c1,-0.124%,
CCCCNC(=O)N(O)C1N(/N=C/c2ccccc2O)C(=S)SC1(C)C (centres undefined),,11.2 µM (active)
CCCC1CCC(=NNC(=S)NCCc2ccccc2)CC1 (centres undefined),,5.01 µM (active)

SMILES,"activity change, negative = inhibition",Potency
COc1ccc2c(c1)SC(C)CC2=O (centres undefined),-11.9%,
O=C(O)c1ccc(S(=O)(=O)N2CCC(Cc3ccccc3)CC2)cc1,-17.6%,
Cc1ccc(NC(=O)Nc2ccccc2)c(Br)c1,-14.6%,
Cc1nc(S(=O)(=O)c2ccc(Br)cc2)nc2c1CCC2,-1.07%,
COc1cccc(N2CC(C(=O)Nc3c(C)cccc3C)CC2=O)c1 (centres undefined),-10.1%,
CC(=O)c1ccc2c(c1)OCCOCCOc1ccc(C(C)=O)cc1OCCOCCO2,25%,
CCCCNC(=O)C(=O)c1ccccc1NC(C)=O,6.15%,
COc1ccc(C(CNCC(=O)Nc2ccccc2F)N(C)C)cc1 (centres undefined),-0.678%,
COc1ccc(OCC(=O)Nc2ccc(N3CCC(C)CC3)cc2)cc1,-21.7%,
C=CCNC(=S)NNC(=O)COc1c(Cl)cc(Cl)cc1Cl,,1.26 µM (active)
COc1cccc(OC)c1C(=O)NC(=S)NCc1ccco1,,3.55 µM (active)
CC(C)NC(=O)N1CCN(c2ccncc2S(=O)(=O)N2CCCCC2)CC1,8.85%,
COC(=O)C(NC(C)=O)(Nc1nc2c(s1)CCCC2)C(F)(F)F (centres undefined),0.2%,
Cc1c(C)c2ccc(OCC(=O)N3CCN(c4cccc(Cl)c4)CC3)cc2oc1=O,0.847%,
COc1ccc(-c2cc(C(=O)N3CCN(Cc4ccc5c(c4)OCO5)CC3)on2)cc1OC,0.905%,
COc1cc(SC)ccc1C(=O)N(Cc1ccccc1)c1ccccc1,0.287%,
CC(=N\NC(=O)c1cc(Br)ccc1O)/C(=N/O)C(=O)Nc1ccccc1,,7.94 µM (active)
CCCCC(=O)Nc1nnc(S(=O)(=O)N(C)Cc2ccco2)s1,32.9%,
COc1ccc(Cl)cc1C(=O)NCC#N,-15%,
CCOC(=O)NNC(=O)c1ccc(Cl)cc1,22.9%,
O=C(C1CC(=O)N(c2ccc(F)cc2)C1)N1CCN(c2ccccc2)CC1 (centres undefined),0.455%,
C=CCn1c(=O)c(C(=O)NCc2ccc3c(c2)OCO3)c(O)c2ccccc21,-26.9%,

SMILES,"activity change, negative = inhibition",Potency
COC(=O)c1ccccc1NC(=O)C1CCN(C(=O)N2CCOc3ccccc32)CC1,-18.9%,
COc1ccc(O)c(C=Nc2cc(C)on2)c1,-0.282%,
Cc1ccc(Cl)c(OCC(=O)N2CCc3ccccc3C2)c1,3.92% [at 1.91 µM],
O=C(CCc1n[nH]c(=O)[nH]c1=O)N/N=C/c1ccc(Br)o1,-0.308%,
CCOC(=O)CC1COCCN1C(=O)c1cc(COc2ccc(F)c(F)c2)on1 (centres undefined),39.5%,
COc1ccc(/C=N/NC(=O)c2ccncc2)cc1CN1CCCc2ccccc21,,11.2 µM (active)
Cc1nn2c(NCCN(C)C)c3c(nc2c1-c1ccccc1)CCC3,,0.141 µM (active)
Cc1cc(C)c(C(=O)CSc2nc(C)cc(=O)[nH]2)c(C)c1,19.9%,
COc1ccc(C2=NS(=O)(=O)N(C)C(C(=O)N(C)Cc3ccccc3)=C2)cc1,10.9%,
Cc1c(C(=O)NC2CCCCC2)oc2ccccc12,31.6%,
CC1CN(C(=S)Nc2ccccc2F)CC(C)O1 (centres undefined),13%,
CCCCC(=O)Nc1cc(C)c2c(=O)oc3ccccc3c2n1,3.53%,
Cc1cc(/C=N/n2cnnc2)c(C)n1-c1cccc(C(=O)O)c1,-25.7%,
CN(C)c1nc(=Nc2cccc(Cl)c2)ss1,,0.398 µM (active)
COc1ccc(C(=O)/C=C/Nc2ccccn2)cc1,,3.55 µM (active)
CCCc1cc(-c2n[nH]c(=S)n2CC)c2ccccc2n1,,11.2 µM (active)
CC1CCN(C(=O)c2ccccc2NC(=O)Cc2ccccc2)CC1,18.3%,
C=CCn1c(SCC(=O)NC23CC4CC(CC(C4)C2)C3)nc(O)cc1=O,34%,
N#Cc1cccc(CS(=O)(=O)c2nnnn2-c2cc(C(F)(F)F)cc(C(F)(F)F)c2)c1,16.1%,
Cc1ccc(NC(=O)C2CCN(S(=O)(=O)c3ccc4c(c3)NC(=O)CO4)CC2)cc1C,41.8%,
CCCCC(CC)CNCc1cccn1CCN1CCOCC1 (centres undefined),-0.924%,
N=C1/C(=C/c2cccn2-c2cccc([N+](=O)[O-])c2)C(=O)N=C2SC=CN12,,5.01 µM (active)

SMILES,"activity change, negative = inhibition",Potency
Cc1nn(CC(=O)NCCc2ccccc2)c(=O)c2cc3occc3n12,19.9%,
CC(=O)N/N=C(\C)c1ccc(Br)cc1Br,,10 µM (active)
Cc1c(S(=O)(=O)N2CC(C)CC(C)C2)c(=O)n(C)c(=O)n1C (centres undefined),-30.5%,
Cc1cnc(NC(=O)c2ccccn2)s1,,0.794 µM (active)
O=C(C[n+]1ccccc1)N/N=C/c1ccc(O)cc1,0.902%,
COC(=O)C1=CN(c2ccc(F)c(F)c2)C=C(C(=O)OC)C1c1ccc([N+](=O)[O-])cc1,-7.43%,
Cc1cc(=O)oc2cc(OCC(=O)N3CCN(c4ccc(F)cc4)CC3)c(Cl)cc12,-6.12%,
CC(C)c1ccc(NC(=O)[C@@H](NC(=O)N2CC(=O)Nc3ccccc32)C(C)C)cc1,34%,
COc1ccc(NS(=O)(=O)c2ccc(NC(C)=O)cc2)cc1OC,35.4% [at 0.365 µM],
CC(=O)Nc1ccc(/C=N/Nc2ccc(C(=O)c3c(C)cc4ccccn34)cc2[N+](=O)[O-])cc1,0%,
COc1ccccc1N(CC(=O)N/N=C(\C)c1ccccc1O)S(=O)(=O)c1ccc(C)cc1,,0.562 µM (active)
COc1ccc(CC(=O)NC(C)CCc2ccccc2)cc1 (centres undefined),16.8%,
Nc1nc(SCc2cccc(Br)c2)n[nH]1,-10.9%,
Cc1ccccc1NC(=O)C1CCN(C(=O)NC2CCCCC2)CC1,,inactive
COCCOC(=O)C1=C(C)N=c2s/c(=C\c3cccs3)c(=O)n2C1c1cccs1 (centres undefined),17.2%,
CC1=CC(C)(C)Nc2ccc(OC(=O)C(Cc3ccccc3)N3C(=O)C4CCCCC4C3=O)cc21 (centres undefined),,inactive
COc1ccc(CCNC(=O)CCC(=O)NC2CCCCC2)cc1OC,16.7%,
COCCN(CCOC)C(=S)Nc1ccccc1Cl,-20.1%,
O=C(c1ccc[nH]c1=S)N1CCN(S(=O)(=O)c2ccc(Br)cc2Cl)CC1,,22.4 µM (active)
O=C(N/N=C/c1ccccn1)c1cccnc1,-45.9%,
O=C(O)/C=C/c1cn(-c2ccccc2)nc1-c1cccs1,2.06%,
COc1ccc(C(=O)NNS(=O)(=O)c2ccc(C)cc2)cc1,-13.6%,

SMILES,"activity change, negative = inhibition",Potency
COc1ccc(NC(=S)NCCN2CCC(C)CC2)cc1,2.43%,
CC(C)Oc1ccc(C(CC(=O)N2CCOCC2)C(C)C)cc1 (centres undefined),11.9%,
CN(C)C(=S)Nc1ccc(Br)cc1Cl,-7.55%,
Cc1nc2ccccc2n1CC(=O)N/N=C/c1cccnc1,-11%,
CN(C)C(=O)Cn1c(=O)n(S(=O)(=O)c2ccccc2)c2ccccc21,10.5%,
COc1ccc(-c2csc3nc(-c4ccccc4F)oc(=O)c23)cc1OC,,11.2 µM (active)
Cc1cc(O)c(C2(O)C(=O)Nc3ccccc32)cc1C (centres undefined),19.9%,
C#CCN(N(C)c1ncc(C(F)(F)F)cc1Cl)S(=O)(=O)c1ccc2ccccc2c1,-20.3%,
N#Cc1cc([N+](=O)[O-])ccc1NCC1CCCO1 (centres undefined),-1.01%,
COC(=O)c1cc(C(=O)NC(C)C2CC3CCC2C3)cc([N+](=O)[O-])c1 (centres undefined),-8.79%,
Cc1ccc(CN2CCC(n3nccc3NC(=O)CCCc3ccccc3)CC2)o1,-40.9%,
COc1cc2ccccc2cc1C(=O)Nc1ccccc1C,-19.4%,
CC(c1ccccn1)N(C)C(=O)c1ccc2nc(Cc3cccc(Cl)c3)oc2c1 (centres undefined),1.45%,
CCCc1nc2ccccc2c(=O)n1/N=C/c1ccc(O)c(O)c1,-4.72%,
Cc1nc2ccc(S(=O)(=O)N(C)CC(=O)NC(C)c3ccccc3)cc2s1 (centres undefined),6.35%,
Cc1ccc(-c2nc(C)sc2CC(=O)O)cc1,-0.336%,
Cc1nc2nc(C)c(NS(=O)(=O)c3ccc(C(C)(C)C)cc3)c(=O)n2[nH]1,-9.88%,
CCOC(=O)N1CCN(Cc2nc3cc(NC(=O)CC)ccc3n2CC)CC1,-9.43%,
CCOc1cc(C)ccc1OCc1nnc(SCC(=O)Nc2cccc(C(=O)O)c2)n1-c1ccccc1,-3.43%,
Cn1c(NC(=O)c2ccccc2)nc2ccccc21,,1 µM (active)
COc1ccc(CN2CCn3ncc(C(=O)Nc4ccc(Cl)cc4Cl)c3C2=O)cc1,-17.8%,
